For 7 compounds, growth results are on record in PubChem BioAssay (NCI).

SMILES strings stand for the structures. About 83,000 compounds went through this panel and 20% of them were active in at least one assay; those are over-represented in the sample as a whole.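 Assay: single dose, 48 h. Readout: percent growth (0 = no net growth; negative = cell death). Active: <10.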 Values without a mark were called inactive. The source made the active and inactive calls.

Some test systems named below: HCT-15 colon; HT29 colon; SNB-75 CNS; U251 CNS; PC-3 prostate; SK-MEL-5 melanoma; UACC-62 melanoma; SK-MEL-28 melanoma; SK-MEL-2 melanoma; EKVX NSCLC; SN12C renal; UO-31 renal; TK-10 renal; ACHN renal; CAKI-1 renal; A498 renal; CCRF-CEM leukemia; MOLT-4 leukemia; SNB-19 CNS; LOX IMVI melanoma.
Holding throughout (experiment): NCI-60 one-dose screen, 48 h (100 = growth as untreated, 0 = no growth, -100 = all killed)
Common to all, as to conditions: 10 µM unless noted

With `COc1ccc(CCN2CC=Cn3c2nc2ccccc2c3=O)cc1`, the growth with HCT-15 colon is 15.9%; in the assay on HT29 colon it was 12.9%; in the assay with SNB-75 CNS it was 37.1%; with U251 CNS, 27.6%; in the assay with PC-3 prostate, 34.1%; with SK-MEL-5 melanoma it was -13.8% (active). Also, the growth in the assay on UACC-62 melanoma was 31.8%; in the assay on SK-MEL-28 melanoma, 78.7%; in the assay with SK-MEL-2 melanoma, 46.5%; with EKVX NSCLC it was 64.9%; in the assay with SN12C renal, 32.6%; with UO-31 renal, 35.2%. The growth in the assay on TK-10 renal was 77.6%; with ACHN renal it was 26.7%; in the assay on CAKI-1 renal, 26.9%; in the assay on A498 renal, -7.45% (active); in the assay on CCRF-CEM leukemia, 18.7%; in the assay on MOLT-4 leukemia, 19%.

As to `CCOC(=O)c1cnc2ccc(Br)cc2c1Nc1cccc(S(=O)(=O)NC)c1`, the growth in the assay with HCT-15 colon is 80.5%; with HT29 colon, 101%; with SNB-19 CNS, 100%; with U251 CNS it was 109%; in the assay with PC-3 prostate it was 102%; in the assay on SK-MEL-5 melanoma, 96.6%. Moreover, the growth in the assay with UACC-62 melanoma is 96.9%; in the assay with LOX IMVI melanoma it was 93.6%; with SK-MEL-28 melanoma, 122%; in the assay with SK-MEL-2 melanoma, 111%; in the assay on EKVX NSCLC, 96.2%; in the assay on SN12C renal, 103%. Also, the growth in the assay on UO-31 renal is 80.4%; with TK-10 renal it was 114%; in the assay on ACHN renal, 98.3%; in the assay with CAKI-1 renal, 87.4%; in the assay with A498 renal, 77.7%; in the assay on CCRF-CEM leukemia it was 105%. For the same compound, the growth with MOLT-4 leukemia was 115%.

Regarding `Fc1ccc(Cc2ccc(F)cc2)cc1`, the growth is 116% in the assay on HCT-15 colon; 111% in the assay with HT29 colon; 102% in the assay with SNB-19 CNS; 98.5% with U251 CNS; 102% in the assay with PC-3 prostate; 101% in the assay with SK-MEL-5 melanoma. Further, the growth is 101% in the assay with UACC-62 melanoma; 97.9% with LOX IMVI melanoma; 105% with SK-MEL-28 melanoma; 111% with SK-MEL-2 melanoma; 105% in the assay on EKVX NSCLC; 95.7% in the assay with SN12C renal. The growth in the assay with UO-31 renal is 79.7%; in the assay with TK-10 renal it was 101%; in the assay on ACHN renal it was 104%; in the assay with CAKI-1 renal, 94.8%; in the assay on A498 renal, 99.7%; in the assay on CCRF-CEM leukemia it was 107%. Moreover, the growth in the assay with MOLT-4 leukemia was 94.5%.

As for `c1ccc2c(Nc3cccc4ccccc34)cccc2c1`, the growth in the assay with HCT-15 colon was 35.1%; in the assay on HT29 colon, 15.8%; in the assay on SNB-75 CNS, 20.8%; with U251 CNS it was 32.1%; in the assay with PC-3 prostate it was 65.2%; in the assay on SK-MEL-5 melanoma, 71%. Also, the growth was 23.7% with UACC-62 melanoma; 61.5% with SK-MEL-28 melanoma; 38.6% in the assay with SK-MEL-2 melanoma; 78.1% with EKVX NSCLC; 58.8% in the assay with SN12C renal; 41.3% in the assay with UO-31 renal. Moreover, the growth in the assay with TK-10 renal was 81.3%; with ACHN renal it was 79.1%; with CAKI-1 renal, 40.3%; in the assay with A498 renal, 81.2%; with CCRF-CEM leukemia, 59.8%; with MOLT-4 leukemia, 30.5%.

Turning to `CC(C)[C@@H]1CC[C@]2(C(=O)NCCCCN=C(N)N)CC[C@]3(C)[C@H](CC[C@@H]4[C@@]5(C)CCC(=O)C(C)(C)[C@@H]5CC[C@]43C)[C@@H]12`, the growth in the assay on HCT-15 colon was 96.4%; in the assay with HT29 colon it was 40.2%; in the assay on SNB-19 CNS it was 41.9%; with U251 CNS it was 30.8%; in the assay with PC-3 prostate, 46.6%; in the assay on SK-MEL-5 melanoma it was 20.4%. Besides, the growth is 48.2% with UACC-62 melanoma; 69.9% in the assay on LOX IMVI melanoma; 15.6% with SK-MEL-28 melanoma; 83.3% with SK-MEL-2 melanoma; 81.5% in the assay with EKVX NSCLC; 60.7% in the assay on SN12C renal. Besides, the growth is 82.6% in the assay with UO-31 renal; 88.7% with TK-10 renal; 79.6% in the assay on ACHN renal; 96.7% with CAKI-1 renal; 111% with A498 renal; 37.6% in the assay on CCRF-CEM leukemia. The growth with MOLT-4 leukemia is 38.6%.

For `Cc1ccc(-c2nc(/C=N/Nc3cc(C)nc4ccc(Br)cc34)c(C)o2)cc1`, the growth was -83.7% (active) in the assay with HCT-15 colon; -70% (active) in the assay on HT29 colon; -48.9% (active) in the assay on SNB-19 CNS; -76.4% (active) in the assay on U251 CNS; 5.84% (active) in the assay on PC-3 prostate; 63.8% with SK-MEL-5 melanoma. The growth was 86.4% in the assay on UACC-62 melanoma; -88.5% (active) in the assay on LOX IMVI melanoma; -13.5% (active) in the assay with SK-MEL-28 melanoma; 95.8% with SK-MEL-2 melanoma; 2.6% (active) in the assay with EKVX NSCLC; -83.4% (active) with SN12C renal. Besides, the growth with UO-31 renal is -98% (active); with TK-10 renal it was -17.5% (active); with ACHN renal, -85.1% (active); in the assay with CAKI-1 renal, -71.5% (active); in the assay with A498 renal it was 86.6%; in the assay with CCRF-CEM leukemia, -42.1% (active). Besides, in the assay on MOLT-4 leukemia, the growth was -34.7% (active).

In the case of `C(=N\Nc1ccccn1)/c1ccccn1`, the growth in the assay on HCT-15 colon is 42.7%; in the assay on HT29 colon, 19%; in the assay with SNB-19 CNS, 40.4%; in the assay on U251 CNS, 13.4%; with PC-3 prostate, 63.5%; with SK-MEL-5 melanoma, -4.55% (active). Further, the growth was 2.66% (active) in the assay on UACC-62 melanoma; -11.6% (active) in the assay on LOX IMVI melanoma; 34.8% in the assay with SK-MEL-28 melanoma; 48.9% in the assay on SK-MEL-2 melanoma; 25.8% with EKVX NSCLC; 36.5% with SN12C renal. The growth was -10.7% (active) with UO-31 renal; 17.5% with TK-10 renal; 14.1% in the assay with ACHN renal; 10.5% with CAKI-1 renal; 22.4% with A498 renal; 0.917% (active) in the assay with CCRF-CEM leukemia. For the same compound, the growth in the assay with MOLT-4 leukemia is 18.8%.
